Compound activity (PubChem BioAssay)
An excerpt weighted towards active compounds, which were near 15% of everything screened.
RORgamma inh: ROR gamma (mouse) transcription inhibition; 310,000 compounds, 5.4% hits; Drosophila S2 Gal4-RORgamma UAS-luciferase reporter, 20 h; AID 2551; P51450; Potency, µM (series often up to 53.6 µM), hits mostly inhibitors; note: nearly all actives have a fitted effect of over 60% in size
Target sequence (P51450 whole entry, looked up, the tested form may be a part): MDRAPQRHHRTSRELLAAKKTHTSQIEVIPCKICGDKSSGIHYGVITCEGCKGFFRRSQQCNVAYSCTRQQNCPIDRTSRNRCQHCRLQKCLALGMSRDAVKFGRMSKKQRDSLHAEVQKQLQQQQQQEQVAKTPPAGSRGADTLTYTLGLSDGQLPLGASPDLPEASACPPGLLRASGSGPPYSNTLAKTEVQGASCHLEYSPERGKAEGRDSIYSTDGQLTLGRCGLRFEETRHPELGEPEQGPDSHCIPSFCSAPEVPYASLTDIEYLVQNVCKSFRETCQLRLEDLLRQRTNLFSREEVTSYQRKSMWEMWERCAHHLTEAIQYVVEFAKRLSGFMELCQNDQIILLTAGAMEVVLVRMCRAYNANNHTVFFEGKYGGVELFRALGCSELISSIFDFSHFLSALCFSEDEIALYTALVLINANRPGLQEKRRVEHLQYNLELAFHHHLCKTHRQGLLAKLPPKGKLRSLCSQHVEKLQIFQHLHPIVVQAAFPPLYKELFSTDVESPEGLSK
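Luminescence from a UAS-regulated Photinus luciferase reporter in stably transfected Drosophila Schneider cells is measured; decreased signal marks ROR gamma inhibition. Fusion expression is induced by 700 uM copper sulfate for 20 hr.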
12-LOX inh: inhibitors of human 12S-lipoxygenase ALOX12. P18054. purified 12hLO, xylenol orange hydroperoxide absorbance. Potency, µM (titrated, usually from 108 µM), most hits filed as inhibitors. 580,000 compounds, 1.1% hits. AID 1671190
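Purified human 12hLO at 150 nM in 25 mM Hepes, 0.01% Triton X-100, pH 7.0, preincubated 15 min at room temperature with compound. Reaction started with 40 uM arachidonic acid, 30 min at room temperature. Hydroperoxide measured by Fe-xylenol orange, 573/405 nm absorbance ratio.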
ELG1 DNA repair: ELG1-dependent DNA repair inhibition | AID 504467 | 330,000 compounds, 2.3% hits | Potency, µM (doses to about 46.1 µM), most hits filed as inhibitors | HEK293T ELG1-luciferase reporter, luminescence, 16 h; DNA damage induced by 5-fluorouridine; note: nearly all actives have a fitted effect of over 55% in size
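Luminescence from the luciferase reporter, measured 30 min after ONE-Glo reagent at room temperature, was the read-out. Beforehand, 2,000 cells per well were exposed for 16 hr at 37 °C to 5-fluorouridine together with compound or vehicle.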
Gal4-VP16 FLuc: Gal4-VP16 reporter inhibition counter-screen; 310,000 compounds, 3.5% hits; Potency, µM (titrated, usually from 53.6 µM), most hits filed as inhibitors; Drosophila S2 Gal4-VP16 UAS-luciferase, luminescence, 20 h;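 note: Gal4-VP16 expression switched on by copper sulfate through the metallothionein promoter; nearly all actives have a fitted effect of over 50% in size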
DT40 TDP1 no CPT: qHTS for Inhibitors of human tyrosyl-DNA phosphodiesterase 1 (TDP1): qHTS in cells in absence of CPT | DT40 Tdp1-/- hTDP1 cells, no CPT, ATP luminescence, 48 h | Potency, µM (doses to about 46.2 µM), hits mostly inhibitors | 420,000 compounds, 15% hits; note: nearly all actives have a fitted effect of over 55% in size
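Readout: luminescence from CellTiter-Glo after 30 min in the dark at RT. Cells: DT40 Tdp1-/- with stable hTDP1, 400/well. Exposure: compounds alone, ≥48 hr, 37 °C.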
TDP1 cell CPT: growth inhibition of DT40 Tdp1-/-;hTDP1 cells with camptothecin (screen for TDP1 inhibitors). AID 686979. Potency, µM (series often up to 46.2 µM), hits mostly inhibitors. chicken DT40 Tdp1-/-;hTDP1 cells + 20 nM CPT, ATP luminescence, 48 h. 420,000 compounds, 12% hits; note: nearly all actives have a fitted effect of over 55% in size
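Chicken DT40 Tdp1-/- cells stably complemented with human TDP1 were seeded at 400 cells/well in medium containing 20 nM camptothecin, exposed to pin-transferred compounds, and grown at 37 °C for at least 48 hr. Viability was read as ATP luminescence.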
Hits are given with their value; i = inactive; ? = inconclusive; nt = no result shown; ! = a repeat was not active; [ ] = another dose, or the depositor's remark. Calls come from the whole dose curve; as a rule, active = well fitted curve in the direction sought with a large enough effect; inconclusive = small, poorly fitted or top-dose-only effect, or another doubt; inactive = no such curve, though single readings can be large; an effect the other way counts as inactive or inconclusive.

SMILES | RORgamma inh | 12-LOX inh | ELG1 DNA repair | Gal4-VP16 FLuc | DT40 TDP1 no CPT | TDP1 cell CPT
Cc1[nH]c2ccccc2c1/C=N/NC(=O)c1cc(-c2ccccc2)n[nH]1 | i | i | 21µM | i | 18µM | ?
COc1ccc2c(c1)-c1c(ssc1=S)C(C)(C)N2C(=O)CSC1=NCCS1 | ? | i | ? | i[0.365 µM] | 23µM | ?
Cc1cccc(Nc2nnc(SCC3CCCCO3)s2)c1 (centres undefined) | 10µM | i | ? | i | ? | 23.1µM
Cn1nnnc1-c1cccc(NS(=O)(=O)c2ccc(F)c(F)c2)c1 | nt | i | nt | nt | nt | nt
COc1ccc(C(C#N)CC(=O)c2ccc3c(c2)OCO3)cc1OC (centres undefined) | nt | i | nt | nt | i | i
COc1ccc(C(C)NC(=O)NCc2ccn[nH]2)cc1OC (centres undefined) | nt | i | nt | nt | nt | nt
COc1ccc([C@H]2/C=C\CN(S(=O)(=O)/C=C/c3ccccc3)[C@@H](C)C(=O)N2Cc2ccc(F)cc2)cc1 | nt | i | nt | nt | 21µM | ?
Cc1ccc(C)c(-c2csc(NC(=O)CSc3nc4ccccc4o3)n2)c1 | nt | i | nt | nt | nt | nt
O=c1c2ccccc2nc(-c2ccc(Br)cc2)n1Cc1ccccc1 | i | i | i | i | 23µM | 8.2µM
CC1Cc2cc(S(=O)(=O)NCCc3ccc(Cl)cc3)ccc2N1C(=O)C1CCC1 (centres undefined) | nt | i | nt | nt | 18µM | ?
COc1ccc2c(C)c(CC(=O)Nc3cccc(C)c3)c(=O)oc2c1OC | nt | i | nt | nt | nt | nt
O=S(=O)(c1cccs1)N1CCOc2ccc(COCc3ccc(Cl)cc3)cc2C1 | nt | i | nt | nt | nt | nt
CCCCNc1ccc(C(=O)OCCN(C)C)cc1 | i | i | i | i | ? | 13µM!
N/C(=N/O)c1cccc(CN2CCOCC2)c1 | nt | i | nt | nt | nt | nt
Cc1cccc(C)c1NC(=O)C(c1cccc2ccccc12)n1c(=O)c(-c2cc3ccccc3[nH]2)nc2ccccc21 (centres undefined) | nt | i | nt | nt | 9.2µM | 13µM
COc1ccc(-c2n[nH]c(=S)n2/N=C/C=C\c2ccccc2OC)cc1 | 3.55µM | i | ? | ? | 10.3µM | 23.1µM
CC(C)(C)n1nnnc1C(c1ccc(C(F)(F)F)cc1)N(Cc1ccc(F)cc1)Cc1ccco1 (centres undefined) | ? | i | i | ? | 20.6µM | ?
Cc1c(C(=O)N2CCCCC2)sc(NC(=O)C23CC4CC(CC(C4)C2)C3)c1C#N | nt | i | nt | nt | 18µM | ?
CCc1nc2c(c(-c3ccc(Cl)cc3)n1)CN(S(=O)(=O)c1ccccc1)CC2 | nt | i | nt | nt | nt | nt
O=C(Cc1ccsc1)N1CCc2n[nH]c(=O)n2CC1 | nt | i | nt | nt | nt | nt
COc1ccc(-c2nc3ccccc3n2OCC(=O)O)cc1 | ? | i | ? | 13µM | i | i
COc1ccc(S(=O)(=O)N2CCC(c3nc4ccccc4[nH]3)CC2)cc1 | i | i | ? | i | 10µM | ?
Cc1onc(-c2ccccc2Cl)c1C(=O)NC1CCCCCC1 | i | i | i | i | 16µM | 26µM
C[C@H]1CN([C@@H](C)CO)C(=O)c2cc(/C=C/c3ccccc3)cnc2O[C@H]1CN(C)C(=O)c1cccc(F)c1 | nt | ? | nt | nt | 23µM | ?
Cc1cccc(C(=O)Nc2cc3c(cc2C)n(C)c(=O)n3C)c1 | nt | i | nt | nt | i | i
SMILES | RORgamma inh | 12-LOX inh | ELG1 DNA repair | Gal4-VP16 FLuc | DT40 TDP1 no CPT | TDP1 cell CPT
CNC(=O)NC(=O)C(C)N(C)CCCCc1ccccc1 (centres undefined) | nt | i | nt | nt | nt | nt
Cc1cccc(Nc2nnc(SCc3cc(=O)n4cc(C)ccc4n3)s2)c1 | ? | i | ? | i | 23.1µM | 23.1µM
Cc1cccc(/C=N/NC(=O)c2cc(-c3cccnc3)nc3c2c(C)nn3-c2ccccc2)c1 | i | i | ? | i | 23.1µM | ?
COC(=O)c1[nH]c2ccc(Br)cc2c1NC(=O)C(C)N1CCN(C2CCCCC2)CC1 (centres undefined) | i | i | i | ? | 16µM | 5.2µM
CC(C)CC(=O)Nc1cccc(C(=O)Nc2cccc(C(=O)O)c2)c1 | nt | i | nt | nt | nt | nt
Cc1noc(-c2cn(C3CCCN(C(=O)c4cccc(OC(F)(F)F)c4)C3)nn2)n1 (centres undefined) | nt | i | nt | nt | nt | nt
Cc1cc(N2CCCC2)nc2ccc(NC(=S)NC(C)C)cc12 | i | i | i | i | 16µM | ?
N#Cc1c2c(c(NCc3ccco3)n3c1nc1ccccc13)CCC2 | i | i | ? | i | 21µM | i
C=C(C)Cn1c(N2CCCC2)nc2c1c(=O)n(C)c(=O)n2C | i | i | i | i | ? | ?
CC(=N\NC(=O)c1ccccc1)/C(=N/O)C(=O)Nc1ccccc1 | 5µM | i | i | ? | i | i
O=C(O)c1ccccc1-c1ncc(-c2ccc(F)cc2)o1 | nt | i | nt | nt | nt | nt
Cc1ccccc1CCN1CCCC(CN(C)C(=O)Nc2ccccc2C)C1 (centres undefined) | nt | i | nt | nt | nt | nt
Clc1cccc(CSc2nccn2-c2ccccc2)c1 | 5µM | i | i | i | ? | ?
Cc1ccc(NC(=O)Cn2c(=O)n(CC(=O)NCCc3ccccc3)c(=O)c3ccccc32)cc1 | nt | i | nt | nt | i | i
COc1ccc(OC)c(NC(=O)C2CCN(C(=O)N3CC4CC(C3)[C@H]3CCCC(=O)N3C4)CC2)c1 (some centres undefined) | nt | i | nt | nt | nt | nt
CC(=O)c1cccc(OCC(=O)N2CCN(c3ccc(C(F)(F)F)cn3)CC2)c1 | i | i | ? | i | 15µM | ?
O=C(CSc1nc2ccccc2o1)Nc1ccc(F)cc1 | nt | i | nt | nt | nt | nt
CCc1noc(-c2ccc(N(C)Cc3ccc(OC)cc3)c([N+](=O)[O-])c2)n1 | nt | i | nt | nt | 5.8µM | 6.51µM
S=C(NCc1ccco1)Nc1ccc(Oc2ccccc2)cc1 | 6.3µM | 45µM | i | ? | ? | ?
Cc1cc(C)c(NC(=O)c2cc(S(=O)(=O)N3CCN(c4ccccc4F)CC3)ccc2F)c(C)c1 | nt | i | nt | nt | 4.11µM | ?
O=C(NCCc1ccccn1)C1c2ccccc2C(=O)N(C2CCCCC2)C12CCCCC2 (centres undefined) | nt | i | nt | nt | nt | nt
O=C(Cc1ccccc1F)NCCC1CCN(C(=O)Nc2ccc(F)cc2F)CC1 | nt | i | nt | nt | nt | nt
COc1ccc(CC(=O)Nc2ccc(S(=O)(=O)N(C)C3CCN(C)CC3)cc2)cc1 | nt | ? | i | nt | i | ?
Cc1cn2nc(C(=O)NC3CCCCCC3)cc2c(N2CCCC2)n1 | nt | i | nt | nt | nt | nt
CN(Cc1nc(-c2cccnc2)no1)S(=O)(=O)c1ccc(Br)cc1 | i | i | ? | 11µM | ? | ?
O=C(c1cccc(N2CCCC2=O)c1)N1CCCC(O)(CN2CCCC2)C1 (centres undefined) | nt | i | nt | nt | nt | nt
Cc1ccc(C(=O)Nc2c(C)ccc3nsnc23)c(Cl)c1 | nt | i | nt | nt | nt | nt
COCCNC(=O)[C@@H]1C[C@@H](O)CN1C1CCN(C(=O)c2cc(F)ccc2F)CC1 | nt | i | nt | nt | nt | nt
CN(C)S(=O)(=O)c1cccc(N=C2NN=C(c3ccccc3)CS2)c1 | ? | i | ? | 16µM | 7.3µM | 18µM
